Drawing on paper PMC7862700, “An all-to-all approach to the identification of sequence-specific readers for epigenetic DNA modifications on cytosine”, this text covers binding signal for 1 sequence.

What all share (experiment): DAPPL (digital affinity profiling via proximity ligation, sequencing); 10 mM Tris-HCl pH 7.5, 50 mM NaCl, 1 mM DTT, 4% glycerol, room temperature, 30 min; GST-TFs on glutathione beads, 16-mer random dsDNA library, 0.1% formaldehyde crosslink after washing; high values mean tight binding
The target of one assay is T1, FEV (Homo sapiens, UniProt Q99581 1-238).
T1 sequence: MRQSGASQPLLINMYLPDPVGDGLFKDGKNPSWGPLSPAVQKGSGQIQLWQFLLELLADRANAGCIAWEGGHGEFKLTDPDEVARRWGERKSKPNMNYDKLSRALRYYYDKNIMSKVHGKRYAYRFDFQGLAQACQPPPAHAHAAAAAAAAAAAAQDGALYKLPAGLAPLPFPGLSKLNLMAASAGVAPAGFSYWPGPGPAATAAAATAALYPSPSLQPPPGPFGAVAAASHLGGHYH
Conditions: protein: recombinant; tags: N-terminal GST; dsDNA, one strand shown. Summed up: (§1)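 A tag-only sample was pooled with DNA-barcoded human transcription factors that had been expressed in yeast as GST fusions and captured on glutathione beads. The pools were incubated for 30 min at room temperature with 200 nmole of a random double-stranded 16-mer DNA library in Tris/NaCl/DTT/glycerol buffer, then washed, crosslinked with 0.1% formaldehyde, proximity-ligated (BsaI/T4 ligase, 1 h, 37 °C), PCR-amplified and sequenced on an Illumina NextSeq500. Binding signal is each hexamer's read frequency for a factor divided by its frequency for the tag-only sample.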

The next assay deals with ETV5 (Homo sapiens, UniProt P41161 1-510). The conditions noted are these: protein: recombinant; tags: N-terminal GST; dsDNA, one strand shown. Summed up:
as §1

The next assay deals with HSF1 (Homo sapiens, UniProt Q00613 1-529). Conditions: protein: recombinant; tags: N-terminal GST; chain copies: 3; dsDNA, one strand shown. Summed up: as §1
Chain of HSF1 (Q00613 whole entry): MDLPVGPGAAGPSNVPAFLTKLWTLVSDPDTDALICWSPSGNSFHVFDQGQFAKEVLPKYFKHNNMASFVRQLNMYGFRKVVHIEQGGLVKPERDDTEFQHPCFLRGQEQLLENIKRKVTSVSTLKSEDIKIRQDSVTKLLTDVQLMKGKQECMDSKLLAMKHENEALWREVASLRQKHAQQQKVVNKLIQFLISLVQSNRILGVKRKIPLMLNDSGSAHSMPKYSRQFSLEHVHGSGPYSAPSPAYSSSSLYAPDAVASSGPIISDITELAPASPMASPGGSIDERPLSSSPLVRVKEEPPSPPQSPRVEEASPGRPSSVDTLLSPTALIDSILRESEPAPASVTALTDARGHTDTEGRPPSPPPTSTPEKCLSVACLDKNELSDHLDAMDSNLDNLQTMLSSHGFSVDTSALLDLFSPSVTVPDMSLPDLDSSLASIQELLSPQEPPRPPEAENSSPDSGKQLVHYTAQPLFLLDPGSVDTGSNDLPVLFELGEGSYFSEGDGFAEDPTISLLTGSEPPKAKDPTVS
In a further assay the target is T2, SPIC (Homo sapiens, UniProt Q8N5J4 1-248).
T2 sequence: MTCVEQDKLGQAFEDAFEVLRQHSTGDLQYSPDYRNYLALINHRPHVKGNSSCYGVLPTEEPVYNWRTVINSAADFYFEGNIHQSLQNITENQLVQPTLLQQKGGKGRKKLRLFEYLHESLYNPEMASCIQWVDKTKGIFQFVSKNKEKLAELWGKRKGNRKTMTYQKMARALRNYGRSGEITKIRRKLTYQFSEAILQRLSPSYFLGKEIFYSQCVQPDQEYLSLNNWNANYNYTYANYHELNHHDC
The conditions noted are these: protein: recombinant; tags: N-terminal GST; dsDNA, one strand shown. Summed up:
as §1

The next assay deals with ELF4 (Homo sapiens, UniProt Q99607 1-663). Conditions: protein: recombinant; tags: N-terminal GST; dsDNA, one strand shown. Summed up: as §1
Chain of ELF4 (Q99607 whole entry): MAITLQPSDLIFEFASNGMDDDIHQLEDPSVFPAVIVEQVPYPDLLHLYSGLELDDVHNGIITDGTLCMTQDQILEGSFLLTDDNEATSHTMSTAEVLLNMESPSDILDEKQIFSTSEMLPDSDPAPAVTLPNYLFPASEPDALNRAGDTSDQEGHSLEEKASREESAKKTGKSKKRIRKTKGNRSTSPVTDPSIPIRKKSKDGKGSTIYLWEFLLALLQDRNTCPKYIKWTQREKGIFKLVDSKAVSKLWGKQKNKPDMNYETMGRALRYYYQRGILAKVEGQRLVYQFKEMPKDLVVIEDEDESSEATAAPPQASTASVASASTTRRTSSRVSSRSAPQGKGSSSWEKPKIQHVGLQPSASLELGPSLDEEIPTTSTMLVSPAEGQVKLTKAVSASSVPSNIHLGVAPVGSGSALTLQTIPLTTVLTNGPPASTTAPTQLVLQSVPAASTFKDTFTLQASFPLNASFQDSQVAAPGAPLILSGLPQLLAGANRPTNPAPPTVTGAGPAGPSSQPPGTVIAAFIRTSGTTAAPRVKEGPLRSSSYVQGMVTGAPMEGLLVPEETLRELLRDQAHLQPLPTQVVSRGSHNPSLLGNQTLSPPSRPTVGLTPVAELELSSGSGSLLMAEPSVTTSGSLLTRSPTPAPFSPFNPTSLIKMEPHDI
For the next assay, the target named is T3, ELK4 (Homo sapiens, UniProt P28324-2 1-405).
T3 sequence: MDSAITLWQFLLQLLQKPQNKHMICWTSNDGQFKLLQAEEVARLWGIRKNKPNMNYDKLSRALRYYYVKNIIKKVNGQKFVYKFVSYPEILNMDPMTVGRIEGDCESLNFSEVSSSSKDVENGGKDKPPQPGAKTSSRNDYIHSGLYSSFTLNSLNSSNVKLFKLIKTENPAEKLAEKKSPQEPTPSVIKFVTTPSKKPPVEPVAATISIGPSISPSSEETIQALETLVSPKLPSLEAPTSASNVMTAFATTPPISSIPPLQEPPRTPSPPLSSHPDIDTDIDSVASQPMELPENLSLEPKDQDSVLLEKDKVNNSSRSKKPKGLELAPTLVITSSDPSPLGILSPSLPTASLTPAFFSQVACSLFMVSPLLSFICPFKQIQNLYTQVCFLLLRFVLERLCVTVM
Conditions: protein: recombinant; tags: N-terminal GST; dsDNA, one strand shown. Summed up: as §1

Another assay deals with T4, ETV2 (Homo sapiens, UniProt O00321 1-342).
T4 sequence: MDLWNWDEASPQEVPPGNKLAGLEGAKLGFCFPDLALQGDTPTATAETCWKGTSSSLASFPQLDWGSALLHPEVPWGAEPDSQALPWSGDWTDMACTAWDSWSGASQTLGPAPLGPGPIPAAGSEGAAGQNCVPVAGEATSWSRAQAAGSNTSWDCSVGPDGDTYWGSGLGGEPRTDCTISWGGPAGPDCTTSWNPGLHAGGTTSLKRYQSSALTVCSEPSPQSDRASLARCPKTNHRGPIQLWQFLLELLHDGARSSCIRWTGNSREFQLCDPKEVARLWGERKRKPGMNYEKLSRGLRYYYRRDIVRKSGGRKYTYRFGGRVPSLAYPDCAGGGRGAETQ
Conditions: protein: recombinant; tags: N-terminal GST; dsDNA, one strand shown. Summed up: as §1

For another assay, the target named is T5, ELF3 (Homo sapiens, UniProt P78545 1-371).
T5 sequence: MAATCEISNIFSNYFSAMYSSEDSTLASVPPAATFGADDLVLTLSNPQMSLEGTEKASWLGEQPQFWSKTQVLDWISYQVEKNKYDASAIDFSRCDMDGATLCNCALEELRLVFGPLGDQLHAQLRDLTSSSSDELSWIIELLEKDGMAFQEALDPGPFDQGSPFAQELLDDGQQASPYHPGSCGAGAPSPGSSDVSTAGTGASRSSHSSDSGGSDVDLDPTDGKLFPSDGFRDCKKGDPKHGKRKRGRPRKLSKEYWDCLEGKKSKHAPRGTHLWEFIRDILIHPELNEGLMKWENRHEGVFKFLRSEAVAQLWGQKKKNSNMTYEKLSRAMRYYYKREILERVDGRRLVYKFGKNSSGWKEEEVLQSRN
The conditions noted are these: protein: recombinant; tags: N-terminal GST; dsDNA, one strand shown. Summed up:
as §1

Another assay concerns the target CRX (Homo sapiens, UniProt O43186 1-299). The conditions noted are these: protein: recombinant; tags: N-terminal GST; dsDNA, one strand shown. Summed up:
as §1

The target in another assay is ETV1 (Homo sapiens, UniProt P50549 1-477). Conditions: protein: recombinant; tags: N-terminal GST; dsDNA, one strand shown. Summed up: as §1
Chain of ETV1 (P50549 whole entry): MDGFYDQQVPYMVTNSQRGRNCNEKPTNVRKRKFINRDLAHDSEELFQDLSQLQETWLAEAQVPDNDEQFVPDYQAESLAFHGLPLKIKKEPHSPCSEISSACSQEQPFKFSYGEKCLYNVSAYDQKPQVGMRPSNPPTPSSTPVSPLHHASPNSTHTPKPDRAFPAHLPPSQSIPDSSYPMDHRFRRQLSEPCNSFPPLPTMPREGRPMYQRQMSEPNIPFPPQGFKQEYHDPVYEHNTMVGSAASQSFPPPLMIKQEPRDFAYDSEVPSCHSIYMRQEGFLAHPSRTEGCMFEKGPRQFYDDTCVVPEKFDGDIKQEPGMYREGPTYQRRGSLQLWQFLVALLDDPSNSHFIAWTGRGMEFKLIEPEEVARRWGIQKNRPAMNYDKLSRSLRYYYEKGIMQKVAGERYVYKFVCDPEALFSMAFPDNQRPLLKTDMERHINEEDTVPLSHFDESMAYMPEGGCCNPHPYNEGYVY
Another assay addresses T6, ERF (Homo sapiens, UniProt P50548 1-548).
T6 sequence: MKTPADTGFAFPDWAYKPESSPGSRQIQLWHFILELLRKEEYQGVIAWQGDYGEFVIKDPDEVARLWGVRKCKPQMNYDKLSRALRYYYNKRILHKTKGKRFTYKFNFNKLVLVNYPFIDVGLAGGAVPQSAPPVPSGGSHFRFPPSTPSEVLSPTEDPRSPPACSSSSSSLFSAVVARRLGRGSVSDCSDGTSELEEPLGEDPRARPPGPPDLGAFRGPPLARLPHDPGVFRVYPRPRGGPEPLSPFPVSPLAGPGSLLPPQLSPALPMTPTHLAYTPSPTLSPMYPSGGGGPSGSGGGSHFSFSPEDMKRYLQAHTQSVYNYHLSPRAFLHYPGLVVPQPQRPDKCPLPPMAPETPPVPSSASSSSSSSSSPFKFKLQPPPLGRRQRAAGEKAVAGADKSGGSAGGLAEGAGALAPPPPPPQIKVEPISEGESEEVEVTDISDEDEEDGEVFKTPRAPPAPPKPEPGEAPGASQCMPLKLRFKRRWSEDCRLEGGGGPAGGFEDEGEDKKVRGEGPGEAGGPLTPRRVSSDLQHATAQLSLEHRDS
The conditions noted are these: protein: recombinant; tags: N-terminal GST; dsDNA, one strand shown. Summed up:
as §1

For another assay, the target named is T7, ETV3L (Homo sapiens, UniProt Q6ZN32 1-361).
T7 sequence: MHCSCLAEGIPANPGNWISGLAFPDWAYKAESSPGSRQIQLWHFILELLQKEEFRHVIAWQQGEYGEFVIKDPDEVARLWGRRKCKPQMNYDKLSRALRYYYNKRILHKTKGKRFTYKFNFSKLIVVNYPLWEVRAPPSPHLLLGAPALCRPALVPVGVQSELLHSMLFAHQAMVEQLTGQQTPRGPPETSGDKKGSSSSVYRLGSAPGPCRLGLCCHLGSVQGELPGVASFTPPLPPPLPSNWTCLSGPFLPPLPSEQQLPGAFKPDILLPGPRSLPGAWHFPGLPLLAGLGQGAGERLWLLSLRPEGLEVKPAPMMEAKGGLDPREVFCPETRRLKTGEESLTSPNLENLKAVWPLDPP
The conditions noted are these: protein: recombinant; tags: N-terminal GST; dsDNA, one strand shown. Summed up:
as §1

For the next assay, the target named is T8, ETS2 (Homo sapiens, UniProt P15036 1-469).
T8 sequence: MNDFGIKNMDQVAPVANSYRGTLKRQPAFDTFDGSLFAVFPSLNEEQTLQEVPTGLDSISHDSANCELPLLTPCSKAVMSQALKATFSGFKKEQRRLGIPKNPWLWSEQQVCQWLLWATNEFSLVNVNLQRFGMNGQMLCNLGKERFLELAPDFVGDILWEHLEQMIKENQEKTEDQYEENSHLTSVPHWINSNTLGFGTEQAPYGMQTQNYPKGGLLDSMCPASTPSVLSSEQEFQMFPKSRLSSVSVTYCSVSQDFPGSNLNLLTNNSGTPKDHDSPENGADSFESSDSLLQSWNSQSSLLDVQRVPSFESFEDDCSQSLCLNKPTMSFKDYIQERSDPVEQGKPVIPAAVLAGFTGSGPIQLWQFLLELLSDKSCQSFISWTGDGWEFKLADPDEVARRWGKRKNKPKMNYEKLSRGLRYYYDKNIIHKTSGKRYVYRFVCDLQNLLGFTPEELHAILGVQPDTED
Conditions: protein: recombinant; tags: N-terminal GST; dsDNA, one strand shown. Summed up:
as §1

A further assay has as its target T9, SPDEF (Homo sapiens, UniProt O95238 1-335).
T9 sequence: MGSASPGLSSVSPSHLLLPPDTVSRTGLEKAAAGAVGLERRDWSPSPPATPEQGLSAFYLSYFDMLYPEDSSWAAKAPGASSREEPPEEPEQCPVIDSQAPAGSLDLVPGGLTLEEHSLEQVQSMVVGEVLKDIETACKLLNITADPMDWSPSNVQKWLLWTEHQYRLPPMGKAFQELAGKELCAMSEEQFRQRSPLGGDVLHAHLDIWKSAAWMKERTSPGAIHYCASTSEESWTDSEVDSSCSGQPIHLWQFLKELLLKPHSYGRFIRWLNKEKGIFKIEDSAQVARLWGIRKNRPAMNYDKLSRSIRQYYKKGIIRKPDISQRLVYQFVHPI
Conditions: protein: recombinant; tags: N-terminal GST; dsDNA, one strand shown. Summed up:
as §1

The next assay deals with T10, ETV7 (Homo sapiens, UniProt Q9Y603 1-341).
T10 sequence: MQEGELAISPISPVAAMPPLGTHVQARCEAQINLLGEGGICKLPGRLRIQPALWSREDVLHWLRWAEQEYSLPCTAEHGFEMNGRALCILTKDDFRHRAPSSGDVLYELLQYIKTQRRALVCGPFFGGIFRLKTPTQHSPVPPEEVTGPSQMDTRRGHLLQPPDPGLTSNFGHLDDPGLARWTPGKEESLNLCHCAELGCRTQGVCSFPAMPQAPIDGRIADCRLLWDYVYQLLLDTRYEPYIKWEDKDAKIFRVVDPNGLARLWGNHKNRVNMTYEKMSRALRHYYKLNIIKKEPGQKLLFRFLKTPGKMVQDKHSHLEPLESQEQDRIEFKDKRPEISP
The conditions noted are these: protein: recombinant; tags: N-terminal GST; dsDNA, one strand shown. Summed up:
as §1

A further assay addresses T11, ELF5 (Homo sapiens, UniProt Q9UKW6-2 1-255).
T11 sequence: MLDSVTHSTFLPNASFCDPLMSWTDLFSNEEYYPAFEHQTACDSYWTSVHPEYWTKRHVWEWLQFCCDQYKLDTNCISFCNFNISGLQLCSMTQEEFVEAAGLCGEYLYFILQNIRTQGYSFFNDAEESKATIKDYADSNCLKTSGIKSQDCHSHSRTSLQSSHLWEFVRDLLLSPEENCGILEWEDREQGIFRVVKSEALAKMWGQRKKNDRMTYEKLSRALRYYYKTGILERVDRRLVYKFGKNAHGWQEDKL
Conditions: protein: recombinant; tags: N-terminal GST; dsDNA, one strand shown. Summed up:
as §1

Another assay has as its target T12, ETV3 (Homo sapiens, UniProt P41162-2 1-143).
T12 sequence: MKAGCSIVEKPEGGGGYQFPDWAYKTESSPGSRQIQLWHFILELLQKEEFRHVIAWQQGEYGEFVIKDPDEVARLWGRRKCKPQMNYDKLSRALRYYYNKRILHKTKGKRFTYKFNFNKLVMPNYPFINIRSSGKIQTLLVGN
Conditions: protein: recombinant; tags: N-terminal GST; dsDNA, one strand shown. Summed up:
as §1

The next assay deals with ETV6 (Homo sapiens, UniProt P41212 1-452). The conditions noted are these: protein: recombinant; tags: N-terminal GST; dsDNA, one strand shown. Summed up: as §1
Chain of ETV6 (P41212 whole entry): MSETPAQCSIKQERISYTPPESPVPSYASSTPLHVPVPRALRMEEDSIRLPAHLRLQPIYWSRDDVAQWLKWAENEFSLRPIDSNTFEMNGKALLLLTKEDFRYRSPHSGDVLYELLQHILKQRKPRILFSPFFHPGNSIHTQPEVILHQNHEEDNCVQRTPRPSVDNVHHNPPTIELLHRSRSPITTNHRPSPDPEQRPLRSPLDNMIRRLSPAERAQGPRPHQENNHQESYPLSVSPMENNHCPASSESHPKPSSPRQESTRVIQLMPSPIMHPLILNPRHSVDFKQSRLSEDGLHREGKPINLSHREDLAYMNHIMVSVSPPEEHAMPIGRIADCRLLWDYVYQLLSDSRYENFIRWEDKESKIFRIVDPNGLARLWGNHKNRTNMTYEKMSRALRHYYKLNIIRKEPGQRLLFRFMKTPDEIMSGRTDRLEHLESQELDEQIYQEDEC

Chain of ETV5 (P41161 whole entry): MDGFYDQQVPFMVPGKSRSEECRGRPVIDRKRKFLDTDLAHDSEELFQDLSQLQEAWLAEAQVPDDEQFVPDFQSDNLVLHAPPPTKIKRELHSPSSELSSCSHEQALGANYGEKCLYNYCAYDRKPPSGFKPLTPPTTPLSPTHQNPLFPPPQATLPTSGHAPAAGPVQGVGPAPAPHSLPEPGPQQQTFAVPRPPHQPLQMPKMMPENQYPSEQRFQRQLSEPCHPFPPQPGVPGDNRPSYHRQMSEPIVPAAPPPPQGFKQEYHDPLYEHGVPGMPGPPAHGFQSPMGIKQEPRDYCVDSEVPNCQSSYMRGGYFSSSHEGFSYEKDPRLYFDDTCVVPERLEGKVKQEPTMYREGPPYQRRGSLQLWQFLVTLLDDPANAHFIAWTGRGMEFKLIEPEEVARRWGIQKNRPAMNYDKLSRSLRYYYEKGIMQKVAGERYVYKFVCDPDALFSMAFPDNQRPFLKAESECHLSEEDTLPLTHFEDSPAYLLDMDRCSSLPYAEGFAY
Chain of CRX (O43186 whole entry): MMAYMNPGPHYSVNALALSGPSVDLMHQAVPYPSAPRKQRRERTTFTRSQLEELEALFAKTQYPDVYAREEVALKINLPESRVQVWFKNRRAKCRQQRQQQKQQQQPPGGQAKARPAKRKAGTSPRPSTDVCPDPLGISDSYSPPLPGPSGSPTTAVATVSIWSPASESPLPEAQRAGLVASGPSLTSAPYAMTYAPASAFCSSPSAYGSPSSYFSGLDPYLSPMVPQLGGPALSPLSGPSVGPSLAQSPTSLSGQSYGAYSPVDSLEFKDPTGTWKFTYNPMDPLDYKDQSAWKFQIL

For the sequence TTAGTT, the binding signal with FEV was 1.2 fold enrichment (6-mer frequency, TF over GST control); with ETV5, 1.25 fold enrichment (6-mer frequency, TF over GST control); in the assay with HSF1, 1.68 fold enrichment (6-mer frequency, TF over GST control); with SPIC it was 1.28 fold enrichment (6-mer frequency, TF over GST control); with ELF4 it was 1.37 fold enrichment (6-mer frequency, TF over GST control); in the assay with ELK4, 1.32 fold enrichment (6-mer frequency, TF over GST control). Moreover, the binding signal with ETV2 was 1.37 fold enrichment (6-mer frequency, TF over GST control); with ELF3 it was 1.25 fold enrichment (6-mer frequency, TF over GST control); with CRX, 2.25 fold enrichment (6-mer frequency, TF over GST control); with ETV1, 1.33 fold enrichment (6-mer frequency, TF over GST control); with ERF it was 1.37 fold enrichment (6-mer frequency, TF over GST control); in the assay with ETV3L, 1.35 fold enrichment (6-mer frequency, TF over GST control). Moreover, the binding signal is 1.23 fold enrichment (6-mer frequency, TF over GST control) with ETS2; 1.38 fold enrichment (6-mer frequency, TF over GST control) with SPDEF; 1.25 fold enrichment (6-mer frequency, TF over GST control) in the assay with ETV7; 1.24 fold enrichment (6-mer frequency, TF over GST control) with ELF5; 1.45 fold enrichment (6-mer frequency, TF over GST control) in the assay with ETV3; 1.38 fold enrichment (6-mer frequency, TF over GST control) with ETV6.
